Assay in all cases: DAPPL (digital affinity profiling via proximity ligation, sequencing); 10 mM Tris-HCl pH 7.5, 50 mM NaCl, 1 mM DTT, 4% glycerol, room temperature, 30 min; GST-TFs on glutathione beads, 16-mer random dsDNA library, 0.1% formaldehyde crosslink after washing; high values mean tight binding
The target of one test is T1, FLI1 (Homo sapiens, UniProt Q01543 1-452).
T1 sequence: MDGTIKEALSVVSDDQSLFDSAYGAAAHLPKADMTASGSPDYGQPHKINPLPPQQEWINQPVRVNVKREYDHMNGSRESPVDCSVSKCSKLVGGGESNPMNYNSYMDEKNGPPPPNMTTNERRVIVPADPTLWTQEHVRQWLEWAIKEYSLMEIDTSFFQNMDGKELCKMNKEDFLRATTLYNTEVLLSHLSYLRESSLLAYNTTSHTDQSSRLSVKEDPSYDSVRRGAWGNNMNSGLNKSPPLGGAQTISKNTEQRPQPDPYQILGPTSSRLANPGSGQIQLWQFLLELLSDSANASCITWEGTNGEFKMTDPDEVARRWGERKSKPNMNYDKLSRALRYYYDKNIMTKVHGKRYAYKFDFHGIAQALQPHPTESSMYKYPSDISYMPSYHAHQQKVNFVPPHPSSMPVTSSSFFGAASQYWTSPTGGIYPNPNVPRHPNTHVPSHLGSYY
The note with it: protein: recombinant; tags: N-terminal GST; dsDNA, one strand shown. The gist of the method:
(§1)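 Binding signal is given per hexamer as its read frequency for a factor divided by its frequency in the tag-only sample. GST-fused human transcription factors were expressed in yeast, captured on glutathione beads, barcoded with DNA and pooled with that sample, then incubated with 200 nmole of a 16-mer random double-stranded DNA library in Tris/NaCl/DTT/glycerol buffer for 30 min at room temperature. The pools were then washed, crosslinked, proximity-ligated, amplified by PCR and sequenced on an Illumina NextSeq500.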

For another test, the target named is T2, GABPA (Homo sapiens, UniProt Q06546 1-454).
T2 sequence: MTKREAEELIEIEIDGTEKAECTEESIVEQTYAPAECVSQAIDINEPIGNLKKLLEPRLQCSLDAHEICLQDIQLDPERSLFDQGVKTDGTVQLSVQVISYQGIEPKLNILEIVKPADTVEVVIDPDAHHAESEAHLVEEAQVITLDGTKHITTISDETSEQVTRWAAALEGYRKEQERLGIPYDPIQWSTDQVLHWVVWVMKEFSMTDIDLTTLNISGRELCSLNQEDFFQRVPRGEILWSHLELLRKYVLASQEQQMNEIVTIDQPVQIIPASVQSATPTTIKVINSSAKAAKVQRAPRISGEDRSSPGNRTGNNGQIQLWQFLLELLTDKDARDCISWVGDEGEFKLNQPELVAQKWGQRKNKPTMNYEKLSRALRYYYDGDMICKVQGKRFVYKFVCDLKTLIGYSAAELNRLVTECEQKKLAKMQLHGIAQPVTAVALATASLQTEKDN
The note with it: protein: recombinant; tags: N-terminal GST; dsDNA, one strand shown. The gist of the method: as §1

The next test deals with T3, ERG (Homo sapiens, UniProt P11308 1-479).
T3 sequence: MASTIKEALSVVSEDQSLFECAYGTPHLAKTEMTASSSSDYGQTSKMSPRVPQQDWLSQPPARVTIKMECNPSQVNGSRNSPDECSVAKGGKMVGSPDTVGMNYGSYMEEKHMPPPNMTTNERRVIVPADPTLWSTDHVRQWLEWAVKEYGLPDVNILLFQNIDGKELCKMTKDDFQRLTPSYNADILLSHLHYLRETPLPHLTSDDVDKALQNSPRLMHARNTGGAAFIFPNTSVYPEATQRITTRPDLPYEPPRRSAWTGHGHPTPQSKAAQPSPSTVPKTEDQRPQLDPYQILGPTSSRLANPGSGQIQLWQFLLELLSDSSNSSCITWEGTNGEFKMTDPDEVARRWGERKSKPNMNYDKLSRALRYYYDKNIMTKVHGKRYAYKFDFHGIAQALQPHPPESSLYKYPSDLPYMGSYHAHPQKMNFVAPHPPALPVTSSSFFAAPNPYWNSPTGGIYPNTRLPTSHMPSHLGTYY
The following applies: protein: recombinant; tags: N-terminal GST; dsDNA, one strand shown. The gist of the method: as §1

For the next test, the target named is ELF1 (Homo sapiens, UniProt P32519 1-619). The following applies: protein: recombinant; tags: N-terminal GST; dsDNA, one strand shown. The gist of the method: as §1
The next test has as its target T4, EHF (Homo sapiens, UniProt Q9NZC4 1-300).
T4 sequence: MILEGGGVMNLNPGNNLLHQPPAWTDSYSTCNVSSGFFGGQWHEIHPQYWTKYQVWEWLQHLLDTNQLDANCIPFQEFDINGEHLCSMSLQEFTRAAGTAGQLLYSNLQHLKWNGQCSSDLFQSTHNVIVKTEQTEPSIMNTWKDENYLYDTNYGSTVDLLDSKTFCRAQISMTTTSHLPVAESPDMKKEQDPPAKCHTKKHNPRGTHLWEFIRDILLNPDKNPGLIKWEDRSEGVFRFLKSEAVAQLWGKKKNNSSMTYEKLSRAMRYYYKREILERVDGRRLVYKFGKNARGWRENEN
The note with it: protein: recombinant; tags: N-terminal GST; dsDNA, one strand shown. The gist of the method: as §1

In another test the target is SPI1 (Homo sapiens, UniProt P17947 1-270). The following applies: protein: recombinant; tags: N-terminal GST; dsDNA, one strand shown. Summed up: as §1
The next test addresses SPIB (Homo sapiens, UniProt Q01892 1-262). The following applies: protein: recombinant; tags: N-terminal GST; dsDNA, one strand shown. Summed up:
as §1

In the next test the target is T5, ELK3 (Homo sapiens, UniProt P41970 1-407).
T5 sequence: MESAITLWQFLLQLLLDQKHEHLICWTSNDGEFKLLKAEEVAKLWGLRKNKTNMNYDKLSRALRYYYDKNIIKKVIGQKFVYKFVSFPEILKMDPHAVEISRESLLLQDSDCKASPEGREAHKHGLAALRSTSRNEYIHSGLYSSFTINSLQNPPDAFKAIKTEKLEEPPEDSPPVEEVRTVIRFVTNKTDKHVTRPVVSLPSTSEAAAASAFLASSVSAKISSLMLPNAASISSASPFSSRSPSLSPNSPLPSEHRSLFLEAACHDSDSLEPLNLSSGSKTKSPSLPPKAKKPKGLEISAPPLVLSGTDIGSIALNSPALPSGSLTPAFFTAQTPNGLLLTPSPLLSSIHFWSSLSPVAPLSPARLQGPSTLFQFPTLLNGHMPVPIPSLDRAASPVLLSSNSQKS
The note with it: protein: recombinant; tags: N-terminal GST; dsDNA, one strand shown. The gist of the method:
as §1

A further test deals with T6, FEV (Homo sapiens, UniProt Q99581 1-238).
T6 sequence: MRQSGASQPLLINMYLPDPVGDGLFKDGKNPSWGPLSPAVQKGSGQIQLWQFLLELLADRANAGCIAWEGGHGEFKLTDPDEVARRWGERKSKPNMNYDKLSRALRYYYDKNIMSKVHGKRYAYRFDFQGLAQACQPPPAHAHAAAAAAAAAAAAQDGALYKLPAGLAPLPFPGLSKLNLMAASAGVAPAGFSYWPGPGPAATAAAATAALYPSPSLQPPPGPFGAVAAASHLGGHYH
The following applies: protein: recombinant; tags: N-terminal GST; dsDNA, one strand shown. Summed up: as §1

Another test deals with ETV5 (Homo sapiens, UniProt P41161 1-510). The note with it: protein: recombinant; tags: N-terminal GST; dsDNA, one strand shown. The gist of the method: as §1
In the next test the target is HSF1 (Homo sapiens, UniProt Q00613 1-529). The following applies: protein: recombinant; tags: N-terminal GST; chain copies: 3; dsDNA, one strand shown. The gist of the method: as §1
The target in another test is ELF4 (Homo sapiens, UniProt Q99607 1-663). The note with it: protein: recombinant; tags: N-terminal GST; dsDNA, one strand shown. Summed up: as §1
The target in a further test is T7, ELK4 (Homo sapiens, UniProt P28324-2 1-405).
T7 sequence: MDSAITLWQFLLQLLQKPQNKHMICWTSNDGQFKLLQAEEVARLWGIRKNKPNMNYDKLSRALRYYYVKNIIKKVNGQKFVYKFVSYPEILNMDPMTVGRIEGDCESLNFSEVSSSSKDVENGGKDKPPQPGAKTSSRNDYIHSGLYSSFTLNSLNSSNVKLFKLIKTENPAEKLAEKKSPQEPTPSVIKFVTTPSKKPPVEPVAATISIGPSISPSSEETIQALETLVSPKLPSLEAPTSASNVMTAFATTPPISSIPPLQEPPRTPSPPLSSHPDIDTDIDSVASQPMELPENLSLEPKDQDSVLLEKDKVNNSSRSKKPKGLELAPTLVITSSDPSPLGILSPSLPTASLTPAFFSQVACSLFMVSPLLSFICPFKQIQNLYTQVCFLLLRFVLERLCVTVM
The following applies: protein: recombinant; tags: N-terminal GST; dsDNA, one strand shown. Summed up:
as §1

The target of a further test is T8, ETV2 (Homo sapiens, UniProt O00321 1-342).
T8 sequence: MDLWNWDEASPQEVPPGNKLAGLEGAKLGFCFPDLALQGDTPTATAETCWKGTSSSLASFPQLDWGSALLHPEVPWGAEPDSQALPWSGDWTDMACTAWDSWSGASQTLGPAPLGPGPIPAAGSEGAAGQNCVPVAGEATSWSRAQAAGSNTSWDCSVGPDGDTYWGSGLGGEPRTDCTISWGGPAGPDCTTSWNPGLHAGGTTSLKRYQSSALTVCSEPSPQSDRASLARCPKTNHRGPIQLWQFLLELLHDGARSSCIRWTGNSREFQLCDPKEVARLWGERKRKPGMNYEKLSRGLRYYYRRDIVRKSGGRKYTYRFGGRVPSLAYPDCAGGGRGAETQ
The following applies: protein: recombinant; tags: N-terminal GST; dsDNA, one strand shown. Summed up: as §1

The target in another test is CRX (Homo sapiens, UniProt O43186 1-299). The following applies: protein: recombinant; tags: N-terminal GST; dsDNA, one strand shown. The gist of the method: as §1
The target of another test is T9, ELK1 (Homo sapiens, UniProt P19419 1-428).
T9 sequence: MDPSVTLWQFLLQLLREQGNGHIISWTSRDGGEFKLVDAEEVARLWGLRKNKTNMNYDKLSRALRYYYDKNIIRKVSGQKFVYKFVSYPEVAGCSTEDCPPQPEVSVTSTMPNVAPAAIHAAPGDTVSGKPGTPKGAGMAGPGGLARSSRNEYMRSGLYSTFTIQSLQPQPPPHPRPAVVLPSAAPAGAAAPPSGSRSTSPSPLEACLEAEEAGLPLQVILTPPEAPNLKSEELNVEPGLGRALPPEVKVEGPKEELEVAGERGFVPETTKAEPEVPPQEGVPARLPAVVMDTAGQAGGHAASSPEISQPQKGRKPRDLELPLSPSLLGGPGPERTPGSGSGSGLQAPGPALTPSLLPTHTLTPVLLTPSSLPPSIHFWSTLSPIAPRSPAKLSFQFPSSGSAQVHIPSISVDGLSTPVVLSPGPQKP
The following applies: protein: recombinant; tags: N-terminal GST; dsDNA, one strand shown. Summed up:
as §1

For a further test, the target named is T10, ELF3 (Homo sapiens, UniProt P78545 1-371).
T10 sequence: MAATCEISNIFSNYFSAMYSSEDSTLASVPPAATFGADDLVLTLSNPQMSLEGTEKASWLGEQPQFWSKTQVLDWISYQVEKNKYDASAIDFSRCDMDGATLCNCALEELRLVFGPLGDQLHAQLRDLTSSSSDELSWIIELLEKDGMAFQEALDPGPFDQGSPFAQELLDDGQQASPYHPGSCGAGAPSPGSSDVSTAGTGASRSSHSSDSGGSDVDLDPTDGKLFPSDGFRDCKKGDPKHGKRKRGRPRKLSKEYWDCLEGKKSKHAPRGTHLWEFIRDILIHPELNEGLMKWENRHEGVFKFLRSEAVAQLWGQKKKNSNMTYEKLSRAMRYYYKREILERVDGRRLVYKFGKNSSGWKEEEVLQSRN
The note with it: protein: recombinant; tags: N-terminal GST; dsDNA, one strand shown. Summed up:
as §1

Data on two sequences can be found in PMC7862700, “An all-to-all approach to the identification of sequence-specific readers for epigenetic DNA modifications on cytosine”.

Sequence of SPIB (Q01892 whole entry): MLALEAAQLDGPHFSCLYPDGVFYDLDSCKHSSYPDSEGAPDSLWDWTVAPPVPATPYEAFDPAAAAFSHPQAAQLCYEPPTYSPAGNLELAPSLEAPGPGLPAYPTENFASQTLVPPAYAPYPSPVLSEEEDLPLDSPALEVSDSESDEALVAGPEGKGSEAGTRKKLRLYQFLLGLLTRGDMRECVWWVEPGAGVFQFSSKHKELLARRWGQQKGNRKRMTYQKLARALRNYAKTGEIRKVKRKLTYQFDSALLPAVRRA
Sequence of HSF1 (Q00613 whole entry): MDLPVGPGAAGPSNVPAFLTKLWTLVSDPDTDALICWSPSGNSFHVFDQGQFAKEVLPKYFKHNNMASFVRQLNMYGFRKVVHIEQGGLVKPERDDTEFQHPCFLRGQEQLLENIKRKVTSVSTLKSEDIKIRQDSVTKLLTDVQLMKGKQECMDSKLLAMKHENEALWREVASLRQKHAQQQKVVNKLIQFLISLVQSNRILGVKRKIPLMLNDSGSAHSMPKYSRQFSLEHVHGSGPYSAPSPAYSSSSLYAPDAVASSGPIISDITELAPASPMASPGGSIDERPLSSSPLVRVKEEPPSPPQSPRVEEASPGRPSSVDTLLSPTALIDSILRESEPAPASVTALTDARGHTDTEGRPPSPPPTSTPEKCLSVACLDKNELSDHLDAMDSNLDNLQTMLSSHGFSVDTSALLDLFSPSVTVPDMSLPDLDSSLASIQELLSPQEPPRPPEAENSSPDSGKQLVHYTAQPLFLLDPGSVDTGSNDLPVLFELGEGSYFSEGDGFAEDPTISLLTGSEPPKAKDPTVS
Sequence of ETV5 (P41161 whole entry): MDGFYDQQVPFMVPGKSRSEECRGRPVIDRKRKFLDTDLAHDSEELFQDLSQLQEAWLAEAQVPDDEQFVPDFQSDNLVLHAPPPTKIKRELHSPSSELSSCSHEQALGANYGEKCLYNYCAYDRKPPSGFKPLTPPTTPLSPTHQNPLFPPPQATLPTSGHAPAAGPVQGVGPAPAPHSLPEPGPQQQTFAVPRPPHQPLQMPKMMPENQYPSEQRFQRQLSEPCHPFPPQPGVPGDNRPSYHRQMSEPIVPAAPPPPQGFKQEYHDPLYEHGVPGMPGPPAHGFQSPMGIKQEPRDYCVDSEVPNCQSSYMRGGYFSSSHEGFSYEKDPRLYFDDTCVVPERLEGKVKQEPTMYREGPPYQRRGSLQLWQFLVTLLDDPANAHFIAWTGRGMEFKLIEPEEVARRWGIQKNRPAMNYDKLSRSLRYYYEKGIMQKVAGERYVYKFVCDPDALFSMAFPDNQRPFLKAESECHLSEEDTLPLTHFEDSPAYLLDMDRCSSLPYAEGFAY
Sequence of ELF4 (Q99607 whole entry): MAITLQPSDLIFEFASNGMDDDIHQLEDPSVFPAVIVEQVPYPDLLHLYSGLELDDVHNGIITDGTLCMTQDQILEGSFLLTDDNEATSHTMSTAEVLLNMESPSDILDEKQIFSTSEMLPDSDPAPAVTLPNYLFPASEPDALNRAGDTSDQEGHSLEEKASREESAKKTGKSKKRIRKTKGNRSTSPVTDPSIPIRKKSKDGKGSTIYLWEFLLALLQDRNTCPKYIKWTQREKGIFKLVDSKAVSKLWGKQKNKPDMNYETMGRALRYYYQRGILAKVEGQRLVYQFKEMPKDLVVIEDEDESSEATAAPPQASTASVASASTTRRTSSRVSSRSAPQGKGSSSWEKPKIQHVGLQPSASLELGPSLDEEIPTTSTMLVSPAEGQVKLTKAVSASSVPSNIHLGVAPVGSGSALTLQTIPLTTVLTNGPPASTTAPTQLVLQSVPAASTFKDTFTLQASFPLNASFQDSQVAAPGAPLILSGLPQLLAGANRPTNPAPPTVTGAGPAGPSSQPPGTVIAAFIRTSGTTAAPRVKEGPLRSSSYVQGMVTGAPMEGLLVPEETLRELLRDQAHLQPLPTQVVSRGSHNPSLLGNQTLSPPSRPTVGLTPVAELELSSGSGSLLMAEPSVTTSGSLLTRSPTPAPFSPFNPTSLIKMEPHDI
Sequence of ELF1 (P32519 whole entry): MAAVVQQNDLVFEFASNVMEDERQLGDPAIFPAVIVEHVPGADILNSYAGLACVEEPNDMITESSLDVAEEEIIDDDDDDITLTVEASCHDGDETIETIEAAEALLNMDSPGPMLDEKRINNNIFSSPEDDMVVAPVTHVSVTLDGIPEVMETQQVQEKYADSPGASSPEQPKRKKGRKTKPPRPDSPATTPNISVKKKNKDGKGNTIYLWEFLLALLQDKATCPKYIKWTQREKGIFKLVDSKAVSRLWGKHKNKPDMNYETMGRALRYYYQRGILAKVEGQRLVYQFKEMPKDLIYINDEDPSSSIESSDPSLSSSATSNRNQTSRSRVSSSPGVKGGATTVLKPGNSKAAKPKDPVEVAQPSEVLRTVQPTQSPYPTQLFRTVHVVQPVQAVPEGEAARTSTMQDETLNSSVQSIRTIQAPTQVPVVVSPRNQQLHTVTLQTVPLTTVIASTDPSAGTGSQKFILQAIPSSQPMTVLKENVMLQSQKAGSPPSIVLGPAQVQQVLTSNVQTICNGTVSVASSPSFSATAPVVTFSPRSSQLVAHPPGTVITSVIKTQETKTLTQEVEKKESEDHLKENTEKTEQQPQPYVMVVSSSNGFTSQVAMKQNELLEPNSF
Sequence of CRX (O43186 whole entry): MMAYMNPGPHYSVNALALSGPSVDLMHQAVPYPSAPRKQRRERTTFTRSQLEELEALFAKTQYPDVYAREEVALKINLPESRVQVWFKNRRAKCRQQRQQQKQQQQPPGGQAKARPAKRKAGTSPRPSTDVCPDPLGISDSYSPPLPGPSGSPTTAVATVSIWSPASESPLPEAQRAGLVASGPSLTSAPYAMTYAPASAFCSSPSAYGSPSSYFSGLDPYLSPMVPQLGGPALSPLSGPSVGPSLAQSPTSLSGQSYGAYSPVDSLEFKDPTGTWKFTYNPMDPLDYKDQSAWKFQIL

Take GTTATC: the binding signal was 1.12 fold enrichment (6-mer frequency, TF over GST control) in the test with FLI1; 1.07 fold enrichment (6-mer frequency, TF over GST control) with GABPA; 1.1 fold enrichment (6-mer frequency, TF over GST control) with ERG; 1.09 fold enrichment (6-mer frequency, TF over GST control) with ELF1; 1.12 fold enrichment (6-mer frequency, TF over GST control) with EHF; 1.03 fold enrichment (6-mer frequency, TF over GST control) in the test with SPI1. Besides, the binding signal with SPIB is 1.02 fold enrichment (6-mer frequency, TF over GST control); with ELK3, 1.22 fold enrichment (6-mer frequency, TF over GST control); with FEV, 1.05 fold enrichment (6-mer frequency, TF over GST control); with ETV5, 1.12 fold enrichment (6-mer frequency, TF over GST control); with HSF1, 1.03 fold enrichment (6-mer frequency, TF over GST control); with ELF4 it was 1.04 fold enrichment (6-mer frequency, TF over GST control). For the same sequence, the binding signal with ELK4 is 1.22 fold enrichment (6-mer frequency, TF over GST control); with ETV2, 1.21 fold enrichment (6-mer frequency, TF over GST control); in the test with CRX it was 1.24 fold enrichment (6-mer frequency, TF over GST control).

Regarding ACATCG, the binding signal was 1.03 fold enrichment (6-mer frequency, TF over GST control) with FLI1; 1.01 fold enrichment (6-mer frequency, TF over GST control) with ELK1; 1.06 fold enrichment (6-mer frequency, TF over GST control) with ELF1; 1.15 fold enrichment (6-mer frequency, TF over GST control) in the test with EHF; 1.03 fold enrichment (6-mer frequency, TF over GST control) with SPI1; 1.1 fold enrichment (6-mer frequency, TF over GST control) with SPIB. In addition, the binding signal was 1.09 fold enrichment (6-mer frequency, TF over GST control) in the test with ELK3; 1.01 fold enrichment (6-mer frequency, TF over GST control) in the test with FEV; 1.04 fold enrichment (6-mer frequency, TF over GST control) with ETV5; 1.01 fold enrichment (6-mer frequency, TF over GST control) with HSF1; 1.09 fold enrichment (6-mer frequency, TF over GST control) with ELF4; 1.13 fold enrichment (6-mer frequency, TF over GST control) with ELK4. The binding signal with ELF3 was 1.04 fold enrichment (6-mer frequency, TF over GST control).
